Screening results (PubChem)
aDG glyco act – alpha-DG glycosylation activation | 360,000 tested, 0.22% active | activation, % at 10 µM | Pro5-aDG cells, alpha-DG glycosylation AlphaScreen (IIH6); 0% Pro5, 100% B10-LARGE cell signal;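 active means activation of at least 8% versus controls, or a plate z-score of at least 8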;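 further: Pro5 are CHO cells carrying HIG-tagged alpha-DG that lacks glycosylation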
HSP90 refold inh – blocks HSP90-mediated luciferase refolding in reticulocyte lysate. 290,000 tested, 0.91% active. Rabbit reticulocyte lysate, luciferase refolding luminescence, 3 h. inhibition, % at 5.6 µM;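 active means inhibition above the screen-wide mean plus 3 SD, computed separately per campaign, cut at about 16% in these data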;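 further: 0% = DMSO wells and 100% = 60 µM geldanamycin wells; inhibitors lower the luminescence because luciferase stays unfolded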
TWEAK Fn14 block – inhibitors of TWEAK-Fn14 interaction signaling; TWEAK-stimulated Fn14 reporter cells, luciferase luminescence, 8 h; inhibition, % at 10 µM; 360,000 tested, 2% active; AID 1159606; in the data active means inhibition above about 50%
EBV LMP1 NFkB – Epstein-Barr LMP1 NF-kappaB reporter inhibition. LMP1-induced NF-kappaB luciferase reporter cells, luminescence. inhibition, % at 12.5 µM. 350,000 tested, 0.69% active. AID 504558; in the data active means inhibition above about 41%;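 further: 0% = neutral control wells and 100% = reference inhibitor control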
TROY signal inh – blocks TROY-dependent signaling in reporter cells; Q293 LMP1-TROYcd NF-kB luciferase reporter, 4 h; inhibition, % at 10 µM; 360,000 tested, 0.98% active;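 active means compounds whose plate-normalised and pattern-corrected inhibition of the luciferase reporter signal at the single screening dose is 50% or more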
LGR2 inh – inhibitors of bursicon-induced Drosophila LGR2 receptor cAMP signaling. HEK293 LGR2, CRE-luciferase, bursicon-stimulated, 4 h. inhibition, % at 9.99 µM. 380,000 tested, 0.35% active. AID 720647;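 active means drop in luminescence signal, shown as inhibition above about 50% in the replicate tests, limit read from the data, passing the limit was not always enough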;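 further: agonist challenge used bursicon conditioned medium at about half maximal strength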
* marks the source's active call; other numbers are inactive results; x = not tested or not shown; ! = not confirmed by another sample. Only some compounds are listed: those with a hit (about 2.6% of all), similar ones and a draw of the others.

SMILES	aDG glyco act	HSP90 refold inh	TWEAK Fn14 block	EBV LMP1 NFkB	TROY signal inh	LGR2 inh
CC(C)NC(=O)N1[C@@H](C#N)[C@H](c2ccc(C#CC3CCCCC3)cc2)[C@@H]1CO	x	x	x	x	x	-1.9
CC(C)NC(=O)N(C)C[C@H]1OCCCC[C@@H](C)Oc2ccc(NS(=O)(=O)c3ccc(F)cc3)cc2C(=O)N([C@H](C)CO)C[C@H]1C	x	x	x	x	x	-5.9
COc1ccc(-c2cccc(-c3cc(=O)oc4cc(OC)cc(OC)c34)c2)cc1	-0.1	x	4.6	-14.3	19.6	-7.3
CC(C)NC(=O)N1CC2(C1)[C@H](c1ccccc1)[C@@H](CO)N2Cc1ccccc1	x	x	x	x	x	3.6
N#C[C@@H]1[C@@H](c2ccccc2-c2ccccc2F)[C@@H](CO)N1C(=O)C1CCOCC1	x	x	x	x	x	-3.4
COc1ccc(C(=O)N2CCCc3ccccc32)cc1Br	-0.1	1.3	-8.6	8.4	18.9	x
c1ccc2c(Nc3nc(N4CCOCC4)c4ccccc4n3)cccc2c1	0.1	2.7	52.0*	-1.7	18.7	7.7
Cc1onc(-c2c(F)cccc2Cl)c1C(=O)OCC(=O)c1c[nH]c2ccccc12	0.1	-3.6	58.2*	0.9	28.3	-2.5
O=C(C[C@@H]1CC[C@@H]2[C@H](COC[C@@H](O)CN2C(=O)Nc2ccc(C(F)(F)F)cc2)O1)NCCc1ccncc1	x	x	x	x	x	7.1
Cc1cccc(-c2cc(C(=O)Nc3ccc4c(c3)OCCO4)c3ccccc3n2)c1	-0.5	-1.2	55.1*	-7.7	12.8	-18.8
CN(C)C(=O)N1CCN(S(=O)(=O)c2ccc3ccccc3c2)CC1	0.2	-1.5	101.1*	-0.1	-8.5	-6.4
C[C@H]1CN([C@@H](C)CO)C(=O)c2cccc(NC(=O)Nc3cccc4ccccc34)c2O[C@H]1CN(C)S(=O)(=O)c1ccccc1	x	x	x	x	x	5.2
CCC(=O)N1C[C@H](C)[C@@H](OC)CN(C)C(=O)c2cc(NC(=O)C3CCCCC3)ccc2OC[C@H]1C	x	x	x	x	x	6.1
CO[C@H]1CN(C)C(=O)c2cc(NS(=O)(=O)c3ccc(C)cc3)ccc2OC[C@@H](C)N(C(=O)NC(C)C)C[C@@H]1C	x	x	x	x	x	-6.8
CCOc1ccc(N(C(C)C(=O)NC2CCCCCC2)S(C)(=O)=O)cc1 (stereo not drawn)	0.2	-1.4	90.5*	-0.8	-20.4	x
CCNC(=O)N(CC)C[C@H]1N[C@@](Cc2ccccc2)(C(=O)OC)[C@H]2C(=O)N(C)C(=O)[C@@H]12	0.0	x	-14.6	64.6*	-1.4	x
CCOc1ccc(CN(C(=O)c2oc3ccccc3c2C)C2CCS(=O)(=O)C2)cc1 (stereo not drawn)	0.2	-0.7	0.7	-10.5	-4.9	x
C[C@@H]1CN([C@H](C)CO)C(=O)c2cc(-c3cccnc3)cnc2O[C@@H]1CN(C)C(=O)C1CCC1	x	x	x	x	x	9.8
O=C(NCc1ccco1)c1nc2c(nnn2Cc2ccccc2Cl)c(=O)[nH]1	-0.1	1.6	84.9*	31.2	84.8*	92.8*
C[C@@H]1CN([C@H](C)CO)C(=O)c2cc(C#CC3(O)CCCC3)cnc2O[C@@H]1CN(C)C(=O)C1CCC1	x	x	x	x	x	23.8
COc1ccc(NS(=O)(=O)c2cc(NC(=O)CCSc3ccccc3)ccc2OC)cc1	0.0	0.2	57.9*	-9.3	8.9	-6.9
O=C1C(=O)N(CCN2CCOCC2)C(c2ccccn2)/C1=C(/O)c1ccccc1 (stereo not drawn)	-0.2	1.2	62.7*	4.1	0.6	x
CC(C)(C)NCC(O)COc1ccccc1C(=O)CCc1ccccc1 (stereo not drawn)	2.5*	6.9	3.3	-1.4	15.8	-7.2
CCCC(=O)N1CC2(C1)CN(C(=O)CN1CCOCC1)[C@@H](CO)c1c2c2ccc(OC)cc2n1C	x	x	x	x	x	1.3
CO[C@@H]1CC[C@@H]2CCOc3ccc(C#N)cc3C(=O)N(C)C[C@@H](c3ccccc3)CC(=O)N(C)C[C@@H]1O2	x	x	x	x	x	6.0
SMILES	aDG glyco act	HSP90 refold inh	TWEAK Fn14 block	EBV LMP1 NFkB	TROY signal inh	LGR2 inh
CC(=O)Nc1c(O)[nH]c2ccccc12	-0.2	-0.6	11.1	-2.6	-30.0	x
C[C@H]1CCCCO[C@H](CN(C)C(=O)Cc2ccccc2)[C@@H](C)CN([C@@H](C)CO)C(=O)c2cc(NC(=O)Nc3ccc4c(c3)OCO4)ccc2O1	x	x	x	x	x	18.1
Cc1ccc(/C=C/C(=O)c2c(C)cc(C)[nH]c2=O)cc1	0.1	4.4	86.0*	32.2	37.4	69.6*
O=C(c1ccccn1)N1C[C@H]2[C@@H](c3ccccc31)[C@H](CO)N2C(=O)Nc1ccccc1	x	x	x	x	x	-1.0
COc1ccc(C(=O)CC(=O)C(=O)Nc2ccc(C)cc2Cl)cc1	0.0	-0.1	51.6*	6.5	-14.2	-8.2
CC(Nc1ncnc2sccc12)c1ccccc1 (stereo not drawn)	2.2*	1.5	53.9*	23.5	31.7	-4.7
CCCNC(=O)NS(=O)(=O)c1ccc(Cl)cc1	1.0	-1.8	2.3	58.5*	-2.6	6.6
CCn1c2c(c(=N)c3c1CCC3)CCCC2	-0.2	-1.4	16.3	x	-36.0	2.2
COC(=O)C[C@@H]1CC[C@H]2[C@H](COc3ccc(NC(=O)Nc4ccc(C)cc4)cc3C(=O)N2C)O1	x	x	x	x	x	25.0
CCC(C)c1ccccc1NC(=O)COC(=O)c1ccc2[nH]c3c(c2c1)CCCC3 (stereo not drawn)	0.4	-4.8	97.6*	14.6	56.0*	13.2
COc1cc(/C=N/NC(N)=S)cc(Br)c1OCc1ccccc1F	-0.4	3.0	64.1*	-49.0	11.8	41.1
CO[C@H]1CN(C)C(=O)c2ccc(NS(=O)(=O)c3ccc(Oc4ccccc4)cc3)cc2OC[C@@H](C)NC[C@H]1C	x	x	x	x	x	2.5
COc1ccccc1-c1noc(-c2ccccc2)n1	0.2	-4.5	-10.5	47.2*	-43.9	x
O=C(Nc1nccs1)c1ccc2sc([C@H]3C[C@H](O)[C@@H](CO)O3)nc2c1	0.0	x	0.2	x	-33.8	-18.6
COc1ccc2[nH]c3c(c(=O)c2c1)CCCC3	-0.3	x	-10.6	x	-1.9	-5.4
Cc1ccc(NC2=C/C(=N\S(=O)(=O)c3cccs3)c3ccccc3C2=O)c(C)c1	-1.2	26.4*	94.8*	95.0*	69.2*	x
C[C@H]1CN([C@@H](C)CO)C(=O)c2cc(/C=C/c3ccccc3)cnc2O[C@@H]1CN(C)C(=O)CN1CCOCC1	x	x	x	x	x	9.6
O=C(Cn1cnc2c(nnn2Cc2ccccc2)c1=O)N1CCN(c2ccccc2)CC1	-0.3	1.7	10.3	83.0*	2.6	-3.3
COc1ccccc1NC(=O)COc1ccc(/C=N/NC(=O)CSCc2ccc(Cl)cc2)cc1	1.3	-6.3	33.4	8.3	51.1*	x
C[C@H](CO)N1C[C@H](C)[C@H](CN(C)C(=O)c2ccccc2F)Oc2ncc(C#C[C@@H](C)O)cc2C1=O	x	x	x	x	x	-2.2
N#Cc1c(-c2ccccc2)nc(SCc2cccc(Cl)c2)[nH]c1=O	-0.1	-4.0	-0.1	1.7	58.0*	3.3
